Data taken from PMC7862700, “An all-to-all approach to the identification of sequence-specific readers for epigenetic DNA modifications on cytosine”.

Legend:
Assay in all cases: DAPPL (digital affinity profiling via proximity ligation, sequencing); 10 mM Tris-HCl pH 7.5, 50 mM NaCl, 1 mM DTT, 4% glycerol, room temperature, 30 min; GST-TFs on glutathione beads, 16-mer random dsDNA library, 0.1% formaldehyde crosslink after washing; high values mean tight binding
Conditions in all cases: protein: recombinant; tags: N-terminal GST; dsDNA, one strand shown
FLI1 = biological target: T1, FLI1 (Homo sapiens, UniProt Q01543 1-452)
T1 sequence: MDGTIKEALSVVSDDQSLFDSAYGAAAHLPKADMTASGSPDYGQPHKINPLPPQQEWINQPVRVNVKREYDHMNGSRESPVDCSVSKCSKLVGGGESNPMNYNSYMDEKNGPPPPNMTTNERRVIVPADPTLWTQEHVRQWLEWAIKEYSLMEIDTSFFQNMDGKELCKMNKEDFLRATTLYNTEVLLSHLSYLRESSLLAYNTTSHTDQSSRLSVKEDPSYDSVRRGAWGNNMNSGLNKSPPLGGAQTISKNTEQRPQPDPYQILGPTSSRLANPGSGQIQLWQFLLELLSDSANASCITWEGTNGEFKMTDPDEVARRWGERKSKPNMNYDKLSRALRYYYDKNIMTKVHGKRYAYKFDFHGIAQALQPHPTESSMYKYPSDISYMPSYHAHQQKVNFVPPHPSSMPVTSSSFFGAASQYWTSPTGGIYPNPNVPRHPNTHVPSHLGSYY
Summary of the method: (§1)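 After expression in yeast as GST fusions, human transcription factors were bound to glutathione beads, DNA-barcoded and mixed with a tag-only sample. The pools were incubated with 200 nmole of a 16-mer random double-stranded DNA library in Tris/NaCl/DTT/glycerol buffer (30 min, room temperature), washed and crosslinked with 0.1% formaldehyde. Proximity ligation with BsaI/T4 ligase ran for 1 h at 37 °C, before PCR amplification and sequencing on an Illumina NextSeq500. Binding signal is a hexamer's read frequency for a factor divided by its frequency for the tag-only sample.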

ELK1 = biological target: T2, ELK1 (Homo sapiens, UniProt P19419 1-428)
T2 sequence: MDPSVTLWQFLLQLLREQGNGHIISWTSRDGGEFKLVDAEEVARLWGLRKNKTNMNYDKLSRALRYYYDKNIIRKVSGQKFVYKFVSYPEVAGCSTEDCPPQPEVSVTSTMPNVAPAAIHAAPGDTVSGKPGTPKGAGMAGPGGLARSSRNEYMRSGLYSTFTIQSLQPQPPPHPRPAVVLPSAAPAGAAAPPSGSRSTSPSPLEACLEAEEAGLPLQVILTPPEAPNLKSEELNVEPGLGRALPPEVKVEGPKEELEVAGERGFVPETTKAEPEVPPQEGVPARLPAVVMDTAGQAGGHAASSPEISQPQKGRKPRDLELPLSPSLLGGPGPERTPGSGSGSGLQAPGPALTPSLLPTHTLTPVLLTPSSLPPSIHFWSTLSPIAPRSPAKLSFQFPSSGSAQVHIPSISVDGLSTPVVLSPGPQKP
Summary of the method: as §1

GABPA = biological target: T3, GABPA (Homo sapiens, UniProt Q06546 1-454)
T3 sequence: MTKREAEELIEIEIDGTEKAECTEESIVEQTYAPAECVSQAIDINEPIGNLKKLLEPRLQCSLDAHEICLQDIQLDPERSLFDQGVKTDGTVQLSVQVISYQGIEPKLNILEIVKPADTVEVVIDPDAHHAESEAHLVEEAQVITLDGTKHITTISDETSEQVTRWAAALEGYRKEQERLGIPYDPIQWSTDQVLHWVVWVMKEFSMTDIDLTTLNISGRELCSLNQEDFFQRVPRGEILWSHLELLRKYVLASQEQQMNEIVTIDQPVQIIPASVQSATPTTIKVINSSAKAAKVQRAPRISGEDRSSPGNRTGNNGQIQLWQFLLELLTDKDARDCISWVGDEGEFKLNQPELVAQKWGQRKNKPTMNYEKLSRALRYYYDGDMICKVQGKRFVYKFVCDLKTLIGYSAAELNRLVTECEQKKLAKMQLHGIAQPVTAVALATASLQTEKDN
Summary of the method: as §1

ERG = biological target: T4, ERG (Homo sapiens, UniProt P11308 1-479)
T4 sequence: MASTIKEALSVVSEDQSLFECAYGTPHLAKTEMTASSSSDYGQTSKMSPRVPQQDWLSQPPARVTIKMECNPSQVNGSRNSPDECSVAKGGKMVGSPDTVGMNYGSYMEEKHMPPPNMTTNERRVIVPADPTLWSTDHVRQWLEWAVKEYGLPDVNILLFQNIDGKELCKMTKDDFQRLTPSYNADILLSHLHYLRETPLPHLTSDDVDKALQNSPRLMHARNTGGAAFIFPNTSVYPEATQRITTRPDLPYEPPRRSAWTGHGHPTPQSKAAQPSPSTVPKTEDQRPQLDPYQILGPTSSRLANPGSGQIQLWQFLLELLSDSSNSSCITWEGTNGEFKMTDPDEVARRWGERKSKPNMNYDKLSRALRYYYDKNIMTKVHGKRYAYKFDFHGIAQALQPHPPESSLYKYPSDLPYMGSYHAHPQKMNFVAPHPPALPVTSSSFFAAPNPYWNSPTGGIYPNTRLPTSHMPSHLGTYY
Summary of the method: as §1

ELF1 = ELF1 (Homo sapiens, UniProt P32519 1-619)
ELF1, sequence (P32519 whole entry): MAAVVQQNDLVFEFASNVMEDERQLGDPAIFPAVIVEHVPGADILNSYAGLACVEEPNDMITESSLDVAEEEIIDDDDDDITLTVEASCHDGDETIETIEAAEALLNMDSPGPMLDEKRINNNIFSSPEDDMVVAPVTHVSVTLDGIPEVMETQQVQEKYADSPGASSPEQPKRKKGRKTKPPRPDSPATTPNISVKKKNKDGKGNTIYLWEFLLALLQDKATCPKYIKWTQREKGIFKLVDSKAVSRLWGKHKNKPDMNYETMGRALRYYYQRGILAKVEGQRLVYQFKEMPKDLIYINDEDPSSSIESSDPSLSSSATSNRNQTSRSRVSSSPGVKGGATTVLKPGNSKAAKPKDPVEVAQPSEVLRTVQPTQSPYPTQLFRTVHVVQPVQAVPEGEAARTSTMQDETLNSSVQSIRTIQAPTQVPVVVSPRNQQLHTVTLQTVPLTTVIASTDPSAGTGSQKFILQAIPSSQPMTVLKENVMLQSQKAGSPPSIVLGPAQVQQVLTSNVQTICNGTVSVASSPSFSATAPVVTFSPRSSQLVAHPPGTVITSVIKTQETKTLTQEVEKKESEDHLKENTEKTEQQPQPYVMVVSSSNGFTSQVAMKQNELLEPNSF
Summary of the method: as §1

EHF = biological target: T5, EHF (Homo sapiens, UniProt Q9NZC4 1-300)
T5 sequence: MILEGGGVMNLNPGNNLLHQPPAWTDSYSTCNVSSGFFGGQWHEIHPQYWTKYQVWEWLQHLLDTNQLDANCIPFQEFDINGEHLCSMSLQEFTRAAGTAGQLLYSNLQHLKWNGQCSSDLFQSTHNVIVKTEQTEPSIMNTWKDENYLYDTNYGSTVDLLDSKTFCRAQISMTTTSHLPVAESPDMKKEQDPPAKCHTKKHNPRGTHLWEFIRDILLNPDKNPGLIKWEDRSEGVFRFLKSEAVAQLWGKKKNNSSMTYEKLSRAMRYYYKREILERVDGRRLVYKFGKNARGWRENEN
Summary of the method: as §1

SPI1 = SPI1 (Homo sapiens, UniProt P17947 1-270)
Summary of the method: as §1

SPIB = SPIB (Homo sapiens, UniProt Q01892 1-262)
SPIB, sequence (Q01892 whole entry): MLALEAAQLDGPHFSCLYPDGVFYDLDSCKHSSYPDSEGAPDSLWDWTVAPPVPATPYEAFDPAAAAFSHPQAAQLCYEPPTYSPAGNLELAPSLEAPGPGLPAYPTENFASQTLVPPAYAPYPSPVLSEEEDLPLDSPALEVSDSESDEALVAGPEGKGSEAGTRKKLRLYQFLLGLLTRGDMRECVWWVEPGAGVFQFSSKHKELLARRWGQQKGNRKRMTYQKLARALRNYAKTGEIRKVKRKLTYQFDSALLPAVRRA
Summary of the method: as §1

ELK3 = biological target: T6, ELK3 (Homo sapiens, UniProt P41970 1-407)
T6 sequence: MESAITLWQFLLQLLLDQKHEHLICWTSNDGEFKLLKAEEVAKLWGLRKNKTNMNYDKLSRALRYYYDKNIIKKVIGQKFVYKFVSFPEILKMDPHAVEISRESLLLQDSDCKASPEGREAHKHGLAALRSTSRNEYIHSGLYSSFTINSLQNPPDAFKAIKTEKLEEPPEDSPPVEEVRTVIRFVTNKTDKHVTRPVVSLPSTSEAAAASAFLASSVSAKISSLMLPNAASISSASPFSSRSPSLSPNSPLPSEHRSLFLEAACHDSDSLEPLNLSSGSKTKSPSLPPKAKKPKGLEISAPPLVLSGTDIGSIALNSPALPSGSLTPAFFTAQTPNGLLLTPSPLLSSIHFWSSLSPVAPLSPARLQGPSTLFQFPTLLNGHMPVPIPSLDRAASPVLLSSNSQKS
Summary of the method: as §1

FEV = biological target: T7, FEV (Homo sapiens, UniProt Q99581 1-238)
T7 sequence: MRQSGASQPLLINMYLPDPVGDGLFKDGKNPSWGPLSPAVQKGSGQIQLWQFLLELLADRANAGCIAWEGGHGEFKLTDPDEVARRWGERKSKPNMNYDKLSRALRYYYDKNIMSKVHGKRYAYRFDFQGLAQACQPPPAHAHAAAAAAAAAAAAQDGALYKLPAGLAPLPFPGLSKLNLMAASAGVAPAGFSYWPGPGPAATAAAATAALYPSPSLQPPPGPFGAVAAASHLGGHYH
Summary of the method: as §1

ETV5 = ETV5 (Homo sapiens, UniProt P41161 1-510)
ETV5, sequence (P41161 whole entry): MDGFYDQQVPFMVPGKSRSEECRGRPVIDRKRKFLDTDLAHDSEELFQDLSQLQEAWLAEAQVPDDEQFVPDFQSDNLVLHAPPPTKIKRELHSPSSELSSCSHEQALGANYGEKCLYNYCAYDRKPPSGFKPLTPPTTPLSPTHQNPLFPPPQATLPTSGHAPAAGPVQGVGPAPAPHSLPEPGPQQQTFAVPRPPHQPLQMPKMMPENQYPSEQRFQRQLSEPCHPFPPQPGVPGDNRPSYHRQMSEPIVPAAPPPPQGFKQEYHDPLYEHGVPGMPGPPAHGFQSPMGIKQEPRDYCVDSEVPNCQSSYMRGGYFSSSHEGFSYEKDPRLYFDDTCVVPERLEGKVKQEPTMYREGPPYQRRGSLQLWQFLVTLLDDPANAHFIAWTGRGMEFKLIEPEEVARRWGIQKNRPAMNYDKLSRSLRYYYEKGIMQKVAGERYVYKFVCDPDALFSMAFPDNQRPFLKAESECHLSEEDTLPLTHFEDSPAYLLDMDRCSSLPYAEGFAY
Summary of the method: as §1

SPIC = biological target: T8, SPIC (Homo sapiens, UniProt Q8N5J4 1-248)
T8 sequence: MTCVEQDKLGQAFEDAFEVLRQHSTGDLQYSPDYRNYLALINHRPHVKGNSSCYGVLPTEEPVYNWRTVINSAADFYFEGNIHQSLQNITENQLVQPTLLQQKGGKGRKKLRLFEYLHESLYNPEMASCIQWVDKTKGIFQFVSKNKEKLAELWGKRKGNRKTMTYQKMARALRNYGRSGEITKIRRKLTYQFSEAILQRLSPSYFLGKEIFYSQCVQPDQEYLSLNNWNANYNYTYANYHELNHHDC
Summary of the method: as §1

ELF4 = ELF4 (Homo sapiens, UniProt Q99607 1-663)
ELF4, sequence (Q99607 whole entry): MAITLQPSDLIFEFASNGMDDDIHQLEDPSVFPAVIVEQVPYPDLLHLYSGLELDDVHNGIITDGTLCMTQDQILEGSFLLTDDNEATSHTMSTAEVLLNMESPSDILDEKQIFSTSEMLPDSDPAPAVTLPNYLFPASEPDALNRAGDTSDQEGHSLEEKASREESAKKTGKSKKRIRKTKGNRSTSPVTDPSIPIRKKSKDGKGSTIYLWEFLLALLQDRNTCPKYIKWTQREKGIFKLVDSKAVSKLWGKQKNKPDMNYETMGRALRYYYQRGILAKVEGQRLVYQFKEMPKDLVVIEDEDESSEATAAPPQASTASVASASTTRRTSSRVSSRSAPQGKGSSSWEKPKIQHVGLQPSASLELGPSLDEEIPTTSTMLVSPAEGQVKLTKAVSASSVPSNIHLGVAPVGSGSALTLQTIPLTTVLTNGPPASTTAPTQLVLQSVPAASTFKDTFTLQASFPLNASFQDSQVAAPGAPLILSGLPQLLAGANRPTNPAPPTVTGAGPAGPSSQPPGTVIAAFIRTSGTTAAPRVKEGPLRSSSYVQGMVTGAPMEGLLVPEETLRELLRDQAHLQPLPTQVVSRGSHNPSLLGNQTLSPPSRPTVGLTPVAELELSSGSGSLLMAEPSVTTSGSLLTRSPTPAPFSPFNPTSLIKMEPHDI
Summary of the method: as §1

ELK4 = biological target: T9, ELK4 (Homo sapiens, UniProt P28324-2 1-405)
T9 sequence: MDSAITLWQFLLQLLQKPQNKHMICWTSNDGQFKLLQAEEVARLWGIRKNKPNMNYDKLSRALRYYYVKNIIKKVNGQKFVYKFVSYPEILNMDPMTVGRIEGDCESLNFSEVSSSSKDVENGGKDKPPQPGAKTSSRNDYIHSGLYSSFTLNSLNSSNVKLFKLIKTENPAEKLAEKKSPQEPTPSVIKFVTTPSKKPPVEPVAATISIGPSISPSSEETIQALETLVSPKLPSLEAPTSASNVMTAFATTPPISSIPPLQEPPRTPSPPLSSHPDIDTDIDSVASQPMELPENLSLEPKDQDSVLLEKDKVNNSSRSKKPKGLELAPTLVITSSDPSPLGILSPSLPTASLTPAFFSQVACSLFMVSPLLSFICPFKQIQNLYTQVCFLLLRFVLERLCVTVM
Summary of the method: as §1

ETV2 = biological target: T10, ETV2 (Homo sapiens, UniProt O00321 1-342)
T10 sequence: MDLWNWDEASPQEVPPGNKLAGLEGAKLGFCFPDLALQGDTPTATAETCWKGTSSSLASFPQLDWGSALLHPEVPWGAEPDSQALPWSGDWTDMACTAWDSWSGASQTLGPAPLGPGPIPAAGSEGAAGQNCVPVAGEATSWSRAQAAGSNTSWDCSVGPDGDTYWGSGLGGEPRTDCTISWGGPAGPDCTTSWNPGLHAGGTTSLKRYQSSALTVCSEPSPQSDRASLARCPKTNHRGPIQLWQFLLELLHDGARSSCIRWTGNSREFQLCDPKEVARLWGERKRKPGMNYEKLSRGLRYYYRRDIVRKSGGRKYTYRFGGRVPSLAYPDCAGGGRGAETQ
Summary of the method: as §1

ELF3 = biological target: T11, ELF3 (Homo sapiens, UniProt P78545 1-371)
T11 sequence: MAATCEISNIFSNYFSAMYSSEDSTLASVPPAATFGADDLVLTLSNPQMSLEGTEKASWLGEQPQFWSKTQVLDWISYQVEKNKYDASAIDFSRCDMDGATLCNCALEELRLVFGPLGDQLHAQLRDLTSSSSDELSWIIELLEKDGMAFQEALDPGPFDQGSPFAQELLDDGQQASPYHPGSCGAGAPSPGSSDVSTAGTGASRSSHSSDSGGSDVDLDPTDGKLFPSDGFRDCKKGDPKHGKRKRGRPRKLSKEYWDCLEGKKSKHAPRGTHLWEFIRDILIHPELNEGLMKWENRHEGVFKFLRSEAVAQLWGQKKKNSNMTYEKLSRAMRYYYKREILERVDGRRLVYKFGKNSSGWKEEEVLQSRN
Summary of the method: as §1

ETV1 = ETV1 (Homo sapiens, UniProt P50549 1-477)
ETV1, sequence (P50549 whole entry): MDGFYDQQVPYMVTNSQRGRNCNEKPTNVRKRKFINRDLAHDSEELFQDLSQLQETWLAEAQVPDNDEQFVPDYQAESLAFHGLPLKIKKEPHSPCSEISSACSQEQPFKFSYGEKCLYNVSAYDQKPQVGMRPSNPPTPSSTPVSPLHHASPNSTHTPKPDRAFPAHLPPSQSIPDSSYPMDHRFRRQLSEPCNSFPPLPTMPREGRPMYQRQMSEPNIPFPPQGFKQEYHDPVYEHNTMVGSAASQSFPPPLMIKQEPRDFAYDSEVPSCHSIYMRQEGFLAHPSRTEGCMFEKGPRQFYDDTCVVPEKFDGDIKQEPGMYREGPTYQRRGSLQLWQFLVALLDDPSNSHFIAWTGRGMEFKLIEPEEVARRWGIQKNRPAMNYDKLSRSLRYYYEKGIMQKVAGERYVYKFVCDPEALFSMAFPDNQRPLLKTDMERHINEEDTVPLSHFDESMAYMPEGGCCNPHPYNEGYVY
Summary of the method: as §1

Sequence | binding signal (FLI1) | binding signal (ELK1) | binding signal (GABPA) | binding signal (ERG) | binding signal (ELF1) | binding signal (EHF) | binding signal (SPI1) | binding signal (SPIB) | binding signal (ELK3) | binding signal (FEV) | binding signal (ETV5) | binding signal (SPIC) | binding signal (ELF4) | binding signal (ELK4) | binding signal (ETV2) | binding signal (ELF3) | binding signal (ETV1)
GCACAT | 1.16 fold enrichment (6-mer frequency, TF over GST control) | 1.05 fold enrichment (6-mer frequency, TF over GST control) | 1.16 fold enrichment (6-mer frequency, TF over GST control) | 1.2 fold enrichment (6-mer frequency, TF over GST control) | 1.1 fold enrichment (6-mer frequency, TF over GST control) | 1.14 fold enrichment (6-mer frequency, TF over GST control) | 1.14 fold enrichment (6-mer frequency, TF over GST control) | 1.08 fold enrichment (6-mer frequency, TF over GST control) | 1.17 fold enrichment (6-mer frequency, TF over GST control) | 1.23 fold enrichment (6-mer frequency, TF over GST control) | 1.2 fold enrichment (6-mer frequency, TF over GST control) | 1.14 fold enrichment (6-mer frequency, TF over GST control) | 1.12 fold enrichment (6-mer frequency, TF over GST control) | 1.06 fold enrichment (6-mer frequency, TF over GST control) | 1.09 fold enrichment (6-mer frequency, TF over GST control) | 1.11 fold enrichment (6-mer frequency, TF over GST control) | 1.1 fold enrichment (6-mer frequency, TF over GST control)
ACATTG | 1.24 fold enrichment (6-mer frequency, TF over GST control) | 1.11 fold enrichment (6-mer frequency, TF over GST control) | 1.17 fold enrichment (6-mer frequency, TF over GST control) | 1.07 fold enrichment (6-mer frequency, TF over GST control) | 1.13 fold enrichment (6-mer frequency, TF over GST control) | 1.17 fold enrichment (6-mer frequency, TF over GST control) | 1.04 fold enrichment (6-mer frequency, TF over GST control) | 1.16 fold enrichment (6-mer frequency, TF over GST control) | 1.11 fold enrichment (6-mer frequency, TF over GST control) | 1.12 fold enrichment (6-mer frequency, TF over GST control) | 1.09 fold enrichment (6-mer frequency, TF over GST control) | 1.18 fold enrichment (6-mer frequency, TF over GST control) | 1.12 fold enrichment (6-mer frequency, TF over GST control) | 1.19 fold enrichment (6-mer frequency, TF over GST control) | 1.09 fold enrichment (6-mer frequency, TF over GST control) | 1.25 fold enrichment (6-mer frequency, TF over GST control) | 1.19 fold enrichment (6-mer frequency, TF over GST control)
